Bioassay records deposited in PubChem BioAssay by several laboratories.
BH1578 lux ind – inducers of Vibrio cholerae quorum light production without autoinducers, primary screen, BH1578 luxS cqsA deficient, single point; V. cholerae BH1578 lux reporter, luminescence, 6 h; activation, % at 18.7 µM; hit rate 0.16% among 350,000; AID 588436, 2011; in the data active = activation mostly above about 9.7%, no sharp cut-off
PfHsp40 yeast – rescue of yeast from PfHsp40 toxicity, primary screen, S. cerevisiae, ATP luminescence; S. cerevisiae expressing PfHsp40, growth rescue; growth rescue, % at 12.5 µM; hit rate 0.68% among 340,000; AID 504582, 2011; in the data active = growth rescue above about 28%, passing the limit was not always enough;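 also: yeast W303a lacking pdr1 and pdr3 grown in galactose medium; growth measured after three days at 30 °C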
TcdB GH inh – TcdB glycohydrolase inhibitors, primary screen, biochemical, single point, plate reader | Toxin B (Clostridioides difficile), P18177 | TcdB glycohydrolase enzymatic assay | inhibition, % at 9.99 µM | hit rate 0.24% among 350,000 | AID 652162, 2013; in the data active = inhibition above about 10%
Mtb BioA inh – M. tuberculosis BioA enzyme inhibitors, primary screen, biochemical, plate reader, single point, HTS; 7,8-diaminopelargonic acid synthase BioA (Mycobacterium tuberculosis); purified M. tuberculosis BioA enzyme; inhibition, % at 9.99 µM; hit rate 0.096% among 360,000; AID 602481, 2012; in the data active = inhibition above about 40%
Y pestis TopoI – Yersinia pestis topoisomerase I inhibitors, primary screen, biochemical, cleavage product accumulation, plate reader, single point; DNA topoisomerase I (Yersinia pestis CO92); Y. pestis Topo-I cleavage product accumulation; activity, % at 10 µM; hit rate 0.064% among 360,000; AID 504884, 2011; in the data active = activity above about 50%, passing the limit was not always enough
DUSP3 inh – VHR1 phosphatase inhibitors, primary screen, biochemical, absorbance, uHTS; recombinant VHR phosphatase, pNPP absorbance; AID 1654, 2009; Dual specificity protein phosphatase 3 (Homo sapiens), P51452; inhibition, % at 13.3 µM; hit rate 0.52% among 290,000; in the data active = inhibition above about 50%
Target sequence (P51452 whole entry, looked up): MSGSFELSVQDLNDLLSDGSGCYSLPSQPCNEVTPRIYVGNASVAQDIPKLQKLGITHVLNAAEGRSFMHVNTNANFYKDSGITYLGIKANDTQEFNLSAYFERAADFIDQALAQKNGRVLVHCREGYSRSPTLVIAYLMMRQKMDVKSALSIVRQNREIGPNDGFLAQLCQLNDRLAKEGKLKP
Numbers stand for hits; 0 = inactive; - = no result given. Only some compounds are listed: those with a hit (about 1.2% of all), similar ones and a draw of the others.

SMILES | BH1578 lux ind | PfHsp40 yeast | TcdB GH inh | Mtb BioA inh | Y pestis TopoI | DUSP3 inh
Cc1nc(SCC(=O)N2CCC(C(N)=O)CC2)n[nH]1 | 0 | 0 | - | - | 0 | 0
CO[C@H]1CC[C@H]2CCN(C)C(=O)[C@H](C)CN(C)C(=O)c3cc(C#N)ccc3OC[C@H]1O2 | - | - | 0 | 0 | - | -
Cc1cccc(NS(=O)(=O)c2csc(C(N)=O)c2)c1C | 0 | 0 | 0 | - | 0 | 53
CCN(Cc1ccccc1)S(=O)(=O)c1ccc2c(c1)NC(=O)CS2 | 0 | 0 | 0 | 0 | 0 | 0
O=[N+]([O-])c1ccc(S(=O)(=O)Nc2nc(-c3ccccc3)cs2)cc1 | 0 | 0 | 13 | 0 | 0 | 0
CC(C)CC(NC(N)=O)C(=O)Nc1cccc([N+](=O)[O-])c1 (stereo not drawn) | 0 | 0 | 0 | - | 0 | 0
CCCCOc1ccc(-c2csc(N)n2)cc1[N+](=O)[O-] | 0 | 141 | - | - | 0 | 0
CCn1ncc(Br)c1C(=O)Nc1cccc(C(C)=O)c1 | 0 | 0 | 0 | 0 | 0 | 0
COc1ccc(OC)c(CNc2ccc(F)c(Cl)c2)c1 | 0 | 38 | 0 | - | 0 | 0
COc1ccc(Cc2c(-c3ccc(C)cc3)nc3c(C)cc(Br)cn23)c(C)c1 | - | - | 0 | 0 | - | -
CCNC(=O)C[C@H]1CC[C@H]2[C@@H](COc3ccc(NC(C)=O)cc3C(=O)N2C)O1 | - | - | 0 | 0 | - | -
CCN1CCN(c2ccc(S(=O)(=O)N3CCOCC3)cc2NC(=O)C(C)Oc2cccc(Cl)c2)CC1 (stereo not drawn) | 0 | 0 | 0 | 0 | 0 | -
Cc1ccc2ccc(C(Nc3ccccn3)c3ccccc3)c(O)c2n1 (stereo not drawn) | - | 0 | 0 | 0 | 0 | 0
CCNC(=O)C[C@@H]1CC[C@H]2[C@@H](COc3ccc(NC(C)=O)cc3C(=O)N2C)O1 | - | - | 16 | 0 | - | -
CCNC(=S)NNC(=O)c1csc2c1CCCC2 | 0 | 0 | 0 | 0 | 0 | 0
Oc1ccc(/C=N/Nc2nc(N3CCCC3)nc(N3CCCC3)n2)cc1O | 0 | 0 | 21 | 0 | 0 | 0
O=S(=O)(NCC1CCCO1)c1ccc(Br)cc1 (stereo not drawn) | 0 | 35 | 0 | 0 | 0 | 0
COc1ccc(C(CNC(=O)c2cccc(S(=O)(=O)N3CCCC(C)C3)c2)N(C)C)cc1 (stereo not drawn) | 0 | 0 | 0 | - | 0 | -
Cc1ccc(C)c(NC(=S)NNC(=O)c2csc3c2CCCC3)c1 | 0 | 42 | - | 0 | 0 | 0
CCOc1ccc(NC(=O)c2cccs2)c([N+](=O)[O-])c1 | 0 | 0 | - | 0 | 0 | 0
COc1cccc(-c2cc(NC=O)c3ncc(-c4cccc(C(=O)N(C)C)c4)n3c2)c1 | 0 | - | 0 | 0 | 0 | -
O=C(NCc1ccc(Cl)cc1)C1CCN(S(=O)(=O)c2ccc(N3CCCC3=O)cc2)CC1 | 0 | 0 | 0 | 0 | 0 | 0
CCCCNC(=O)c1nn2c(C(F)(F)F)cc(-c3ccccc3)nc2c1Br | 0 | 0 | 0 | 0 | 0 | 0
CCOC(=O)c1sc(N)c(C(N)=O)c1C | 0 | 0 | 0 | 0 | 0 | 0
CCOC(=O)Cc1cc(=O)n(-c2nc3ccccc3s2)[nH]1 | 0 | 139.7 | - | 0 | 0 | 0
SMILES | BH1578 lux ind | PfHsp40 yeast | TcdB GH inh | Mtb BioA inh | Y pestis TopoI | DUSP3 inh
CCOc1ccccc1CN1CCC(n2nccc2NC(=O)CCCc2ccccc2)CC1 | 0 | 0 | 0 | 0 | 0 | 0
CCOC(=O)c1c(-c2ccccc2)nc2ccc(C)cn12 | 0 | 207 | - | 0 | 0 | 0
O=C(O)c1ccc(C(=O)c2ccc3c(c2)C(=O)N(CC2CCCO2)C3=O)cc1 (stereo not drawn) | 0 | 0 | 0 | 0 | 0 | 0
O=C(c1ccccc1)c1ccc(Cn2cc(-c3ccccc3)nn2)cc1 | 0 | 722.6 | 0 | 0 | 0 | 0
O=C(Nc1nc(-c2ccccc2)c(-c2ccccc2)o1)c1ccc(F)cc1 | 0 | 417.9 | - | 0 | 0 | 0
Cc1oc(-c2ccccc2)cc1C(=O)Nc1cccc(/C=C/C(=O)O)c1 | 0 | 0 | 0 | - | 0 | 0
Cc1ccc(C(=O)NC2CCSC2=O)cc1 (stereo not drawn) | 0 | 0 | 0 | 0 | 0 | 0
Cc1ccc(-c2nnc(SCC(=O)Nc3ccc4c(c3)oc3ccccc34)n2C)c(Cl)c1 | 0 | 0 | - | 0 | 0 | 59
O=C(COc1ccccc1)Nc1ncn[nH]1 | 0 | 0 | 0 | 0 | 0 | 0
CC1=C(C(=O)Nc2ccccc2)C(c2ccc(O)cc2)N2C(=O)CSC2=N1 (stereo not drawn) | 23.1 | 0 | - | 0 | 0 | 0
CCn1c(SCC(=O)Nc2ccc(Cl)cc2)nc2nc3c(cc2c1=O)CCCC3 | 0 | 0 | - | 0 | 0 | 60
O=C(NCSc1ccccc1)c1ccccc1 | 0 | 0 | 0 | 0 | 0 | -
CCOC(=O)C(C)n1cnc2c(oc3ccccc32)c1=O (stereo not drawn) | 0 | 0 | - | 0 | 0 | 51.0
N#CCSc1nc2cc(C(=O)N3CCC(C(N)=O)CC3)ccc2c2nc3ccccc3n12 | 0 | 0 | - | 0 | 0 | 0
O=C(O)CCCCCNS(=O)(=O)c1ccc2c(c1)OCCO2 | 0 | 0 | 0 | - | 0 | 0
COc1ccc(NC(=O)Nc2ccc3c(c2)C(=O)N([C@H](C)CO)C[C@@H](C)[C@H](CN(C)CC2CC2)OCCCC[C@@H](C)O3)cc1 | - | - | 0 | 0 | - | -
Cc1ccc2nc(-c3ccc(SCC(=O)O)nc3)[nH]c2c1 | 0 | 0 | - | 0 | 54.9 | 0
CCCCN(CCCC)c1cn[nH]c(=O)c1Cl | 0 | 0 | - | 0 | 0 | 0
CCOc1ccccc1N1CCN(C(=O)C2c3ccccc3Oc3ccccc32)CC1 | 0 | 0 | - | - | 0 | 50
COc1cccc(CN2CC(C(=O)N3CCOCC3)CCC2=O)c1 (stereo not drawn) | 0 | 0 | 0 | 0 | 0 | 52.7
CCCn1c(O)c(N=NC(=O)CNC(=O)c2ccncc2)c2ccccc21 | 0 | 0 | 0 | 0 | 0 | 0
Nc1nc2sc3c(c2c(=O)s1)CCCC3 | 0 | 290 | 0 | 0 | 0 | 0
Cc1cccc(C)c1-n1nnnc1C(CCc1ccccc1)N1CCC(n2c(=O)[nH]c3ccccc32)CC1 (stereo not drawn) | - | - | 0 | 0 | - | -
O=C(N1CCOCC1)C12CC3CC(C1)CC(C(=O)N1CCOCC1)(C3)C2 | 5.6 | 0 | - | 0 | 0 | 0
C/C(=N\NC(=S)NCCc1ccccc1)c1cccs1 | 0 | 96 | - | - | 0 | 0
SMILES | BH1578 lux ind | PfHsp40 yeast | TcdB GH inh | Mtb BioA inh | Y pestis TopoI | DUSP3 inh
C[C@]12C(=O)N(c3ccc(F)cc3)C(=O)N1[C@H]1c3ccccc3OC[C@@H]1[C@H]2c1ccccc1 | 0 | 94 | 0 | 0 | 0 | -
Cn1c(N)c(C(=O)COC(=O)c2ccco2)c(=O)n(C)c1=O | 0 | 0 | - | 0 | 0 | 57.1
CC(C)(C)c1cc(NCCCn2ccnc2)n2ncc(-c3ccc(Cl)cc3)c2n1 | 0 | 70.3 | - | - | 0 | 52.7
Cc1ccccc1S(=O)(=O)N1C[C@@H](O)COC[C@H]2O[C@@H](CC(=O)NCCc3ccccc3)CC[C@@H]21 | - | - | 0 | 0 | - | -
CC(C)(C)[S@](=O)N1Cc2cc(C(=O)NCCc3ccncc3)nc(-c3cccc(-c4cccnc4)c3)c2[C@@H]1CCO | - | - | 0 | 0 | - | -
Cc1cc(C)cc(OCC(=O)NNC(=S)NC(=O)C2CC2)c1 | 0 | 112 | 0 | 0 | 0 | 0
CCc1nc(N2CCN(C(=O)c3ccco3)CC2)c2c3c(sc2n1)CCCC3 | 0 | 0 | - | - | 0 | 0
